Data from PubChem BioAssay (NCI).
The panel holds about 79,000 compounds, 15% with a hit somewhere; the sample as a whole holds those more often. Values without a mark were called inactive. Active and inactive are the calls of the source. No stated cut-off is given here; in the data, active means growth inhibition above about 70%; inactive means the rest.

Columns and labels:
[1] = NCI Yeast Anticancer Drug Screen. Data for the rad50 strain (AID 155);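 further: 0% = growth of vehicle-only cultures of the same strain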; details: S. cerevisiae rad50 strain growth inhibition, active compounds read high
In short: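 Inhibition values express reduced yeast growth in compound-treated cultures relative to vehicle-treated controls.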

[2] = NCI Yeast Anticancer Drug Screen. Data for the mec2-1 strain (AID 157); details: S. cerevisiae mec2-1 strain, active compounds read high
In short: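 Growth inhibition is read against vehicle-treated controls after compound exposure of the mec2-1 yeast strain, which is defective in DNA damage repair or cell cycle control.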

[3] = NCI Yeast Anticancer Drug Screen. Data for the sgs1 mgt1 strain (AID 161);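 further: 0% = growth of cultures given vehicle only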; details: S. cerevisiae sgs1 mgt1 strain, active compounds read high
In short: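 This yeast growth screen uses a strain with defined DNA-repair lesions; compound-treated growth is compared with vehicle-treated growth.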

[4] = NCI Yeast Anticancer Drug Screen. Data for the cln2 rad14 strain (AID 165);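 further: 0% = growth equal to vehicle treated cultures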; details: S. cerevisiae cln2 rad14 strain, active compounds read high
In short: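 Growth inhibition, relative to vehicle-treated controls, is the read-out. The test organism is a yeast strain with defined genetic alterations, cln2 rad14.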

[5] = NCI Yeast Anticancer Drug Screen. Data for the bub3 strain (AID 167); details: S. cerevisiae bub3 mutant strain, active compounds read high
In short: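 Steps: expose the mutant yeast strain to compound; grow alongside vehicle-treated cultures; measure growth; express inhibition against the vehicle cultures.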

[6] = NCI Yeast Anticancer Drug Screen. Data for the mlh1 rad18 strain (AID 175); details: S. cerevisiae mlh1 rad18 strain growth inhibition, active compounds read high
In short: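 Cells of a genetically altered yeast strain, deficient in DNA damage repair, were treated with compound. Their growth was then compared with that of vehicle-treated cultures to give inhibition.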

[7] = at 5.0 µM (retest, dose inferred, filed as 0.5)
[8] = at 50.0 µM (retest, dose inferred, filed as 5.0)

| SMILES | growth inhibition [1, 7] | growth inhibition [1, 8] | growth inhibition ([1]; at 50.0 µM) | growth inhibition [2, 7] | growth inhibition [2, 8] | growth inhibition ([2]; at 50.0 µM) | growth inhibition [3, 7] | growth inhibition [3, 8] | growth inhibition ([3]; at 50.0 µM) | growth inhibition [4, 7] | growth inhibition [4, 8] | growth inhibition ([4]; at 50.0 µM) | growth inhibition [5, 7] | growth inhibition [5, 8] | growth inhibition ([5]; at 50.0 µM) | growth inhibition [6, 7] | growth inhibition [6, 8] | growth inhibition ([6]; at 50.0 µM) |
| --- | --- | --- | --- | --- | --- | --- | --- | --- | --- | --- | --- | --- | --- | --- | --- | --- | --- | --- |
| OC1(CCc2ccccc2)COC(C(F)(F)F)(C(F)(F)F)C1 (configuration not stated) | 18% | 24% | 76.4% (active) | 16% | 18% | 66% | 14% | 23% | 78.4% (active) | 1% | 23% | 52.8% | 5% | 21% | 61.1% | 26% | 30% | 74.8% (active) |
| COC(=O)c1ccccc1C#Cc1ccccc1C(=O)OC | -1% | -1% | 66.8% | -2% | 2% | 54.3% | -2% | 1% | 89% (active) | -2% | -7% | 12.9% | 3% | 4% | 83.5% (active) | -3% | -5% | 50% |
| CC(=O)N(c1ccccc1)c1nc2ccccc2s1 | -8% | 1% | -41.2% | -4% | -4% | -22.9% | -6% | -4% | -22.6% | -2% | -6% | -42.6% | 30% | 59% | 75.7% (active) | -25% | -51% | -30.3% |
| CC(=O)N1c2ccccc2C2=NN=C(N(C)C)SC21 (configuration not stated) | 6% | 98% (active) | 85.3% (active) | -15% | 98% (active) | 90% (active) | 0% | 98% (active) | 83.8% (active) | -20% | 97% (active) | 83.8% (active) | -14% | 99% (active) | 87.3% (active) | 1% | 97% (active) | 80.5% (active) |
| CCC/C(=N\NC(=S)N1CCCCCC1)c1ccccn1 | 69% | 97% (active) | 90.3% (active) | 77% (active) | 97% (active) | 93.5% (active) | 72% (active) | 97% (active) | 90.9% (active) | 66% | 97% (active) | 91.7% (active) | 90% (active) | 96% (active) | 90.7% (active) | 82% (active) | 96% (active) | 90.2% (active) |
| CCCCSc1n[nH]c(=O)nc1SC | -142% | 88% (active) | 47.1% | -63% | 79% (active) | 48.6% | -57% | 83% (active) | 46.5% | -56% | 90% (active) | 73.8% (active) | -64% | 87% (active) | 52.4% | -114% | 94% (active) | 50.9% |
| Cc1cc(Cl)ccc1OCC(=O)Oc1c(Cl)c(Cl)c(Cl)c(Cl)c1Cl | 7% | 36% | 65.8% | 8% | 13% | 73% (active) | 0% | 42% | 67.6% | -12% | 33% | 42.8% | -6% | 19% | 68.9% | 7% | 50% | 76% (active) |
| C=CCC(O)C(=O)OC1CC(C)CCC1C(C)(C)c1ccccc1 (configuration not stated) | -1% | 99% (active) | 99% (active) | 6% | 99% (active) | 99.2% (active) | 8% | 99% (active) | 99.5% (active) | -6% | 98% (active) | 98.8% (active) | 8% | 98% (active) | 99.4% (active) | 9% | 98% (active) | 99.2% (active) |
| COc1cc(/C=C2/SC(=S)NC2=O)cc(OC)c1O | -18% | 29% | 46.4% | 3% | 49% | 30.9% | 1% | 42% | 71.4% (active) | -25% | 20% | -1.6% | -24% | 22% | 42.6% | -1% | 19% | 41.2% |
| CCN(CC)CC(O)CNc1ccc(C)c2sc3ccccc3c(=O)c12 (configuration not stated) | 12% | 99% (active) | 99.8% (active) | 7% | 99% (active) | 99.8% (active) | 28% | 100% (active) | 95.2% (active) | 12% | 99% (active) | 99.5% (active) | 10% | 99% (active) | 99.5% (active) | 14% | 99% (active) | 99.8% (active) |
| O=C(NCCCNCCNC(=O)c1cc(-c2ccccc2)nc2ccccc12)c1cc(-c2ccccc2)nc2ccccc12 | -22% | 93% (active) | 98.6% (active) | -12% | 98% (active) | 99.2% (active) | -4% | 89% (active) | 99.1% (active) | 28% | 94% (active) | 99.3% (active) | -23% | 99% (active) | 99.1% (active) | 5% | 98% (active) | 99.3% (active) |
| O=C(O)CCC(=O)c1ccc(C2CCCC2)c2ccccc12 | 1% | 28% | 69.8% | -3% | 24% | 78.8% (active) | 3% | 34% | 68.3% | -17% | 42% | 72.7% (active) | -13% | 46% | 70.3% (active) | -6% | 11% | 86.6% (active) |
| CCN(CC)CCNc1nc(N)c2nc(-c3ccccc3)c(-c3ccccc3)nc2n1 | -4% | 51% | 95.3% (active) | -3% | 22% | 15.5% | -4% | 36% | 90.5% (active) | -1% | 5% | 27.6% | -22% | 36% | 61.7% | -5% | 56% | 85.8% (active) |
| CCCCN(CCC=C1c2ccccc2Oc2ccccc21)CCCC | 7% | 99% (active) | 99.7% (active) | 4% | 99% (active) | 99.7% (active) | 9% | 99% (active) | 99.7% (active) | 4% | 99% (active) | 99% (active) | 6% | 99% (active) | 11.7% | 5% | 99% (active) | 99.6% (active) |
| CN1C(=O)C2N(C(=O)C1(C)S)c1ccccc1C2(C)C (configuration not stated) | -5% | 37% | 47.7% | -4% | 29% | 32.5% | -3% | 41% | 15.7% | -14% | 49% | -17.6% | -4% | 25% | 10.3% | -1% | 32% | 24.8% |
| CCCCN(CCCC)Cc1ccc(NC(C(=O)c2ccccc2)c2ccccc2)cc1 (configuration not stated) | -5% | 46% | 85.8% (active) | 25% | 49% | 82.2% (active) | 5% | 86% (active) | 93.8% (active) | -1% | 34% | 97.2% (active) | 0% | 52% | 90.5% (active) | 22% | 72% (active) | 98.7% (active) |
| Nc1c(/C=C/c2cc3cc(C4=NCCN4)ccc3o2)[nH]c2cc(C3=NCCN3)ccc12 | 13% | 98% (active) | 97.5% (active) | 22% | 98% (active) | 98% (active) | -2% | 99% (active) | 98.2% (active) | -22% | 97% (active) | 97.4% (active) | 7% | 98% (active) | 97% (active) | 13% | 97% (active) | 97.8% (active) |
| Cc1cccc(Nc2c3c(nc4ccccc24)CCCCC3)c1 | 0% | 89% (active) | 90% (active) | -2% | 79% (active) | 28.1% | -2% | 85% (active) | 86.8% (active) | -3% | 53% | 66.9% | -1% | 92% (active) | 27.1% | -5% | 83% (active) | 93.2% (active) |
| COC(OC)(c1ccccc1)C(I)I | 100% (active) | 100% (active) | 99% (active) | 100% (active) | 100% (active) | 99.4% (active) | 100% (active) | 100% (active) | 99.3% (active) | 100% (active) | 99% (active) | 99.5% (active) | 100% (active) | 100% (active) | 99.3% (active) | 100% (active) | 99% (active) | 99.5% (active) |
